PubChem BioAssay AID1159580 (chemical genetic matrix, 2015)
Values joined by “and” are separate entries in the source; they are usually repeats but may differ in a detail not shown here. Equal entries are not always repeated. About 2,000 (36%) of roughly 5,500 compounds were called active. Not shown: some 18% with an inconclusive outcome. No stated cut-off is given here; in the data, active means normalized growth mostly below about 0.91 (no sharp cut-off); inconclusive means no clear call, values can overlap the other calls; inactive means mostly above about 0.92. The list shows a part of the results.

Experiment: chemical genetic growth profiling, strain panel (AID 1159580);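 further: tested at 20 µM; growth read once vehicle control cultures reached saturation at 30 °C; 1 = growth at the plate median or of vehicle wells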
Settings: S. cerevisiae deletion strains, growth OD

Measured: normalized growth

COc1cc2c(cc1OC)[C@@H]1C(=O)c3ccc4c(c3O[C@@H]1CO2)C=CC(C)(C)O4
active: locus YDR392W, strain spt3, stronger effect = lower value 0.607
inactive: locus YAL013W, strain DEP1, stronger effect = lower value 0.993 | locus YAL021C, strain ccr4, stronger effect = lower value 1.05 | locus YAL026C, strain drs2, stronger effect = lower value 1.02 | locus YAL030W, strain snc1, stronger effect = lower value 1.02 | locus YBL061C, strain skt5, stronger effect = lower value 1.01 | locus YBR009C, strain hhf1, stronger effect = lower value 0.938 | locus YBR021W, strain FUR4, stronger effect = lower value 0.972 | locus YBR023C, strain chs3, stronger effect = lower value 1.01 | locus YBR171W, strain sec66, stronger effect = lower value 0.993 | locus YBR229C, strain ROT2, stronger effect = lower value 0.99 | locus YBR231C, strain swc5, stronger effect = lower value 0.99 | locus YBR279W, strain paf1, stronger effect = lower value 1.01 | locus YCL011C, strain gbp2, stronger effect = lower value 0.98 | locus YCL016C, strain dcc1, stronger effect = lower value 1 | locus YCL029C, strain bik1, stronger effect = lower value 0.971 | locus YCL069W, strain vba3, stronger effect = lower value 1 | locus YCR088W, strain abp1, stronger effect = lower value 1.01 | locus YDL005C, strain med2, stronger effect = lower value 1.03 | locus YDL035C, strain GPR1, stronger effect = lower value 0.976 | locus YDL040C, strain nat1, stronger effect = lower value 1 | locus YDL074C, strain BRE1, stronger effect = lower value 0.994 | locus YDL101C, strain DUN1, stronger effect = lower value 0.976 | locus YDL134C, strain PPH21, stronger effect = lower value 0.99 | locus YDL185W, strain tfp1, stronger effect = lower value 0.97 | locus YDL192W, strain arf1, stronger effect = lower value 0.964 | locus YDR001C, strain nth1, stronger effect = lower value 1.01 | locus YDR069C, strain doa4, stronger effect = lower value 1 | locus YDR101C, strain arx1, stronger effect = lower value 0.988 | locus YDR137W, strain rgp1, stronger effect = lower value 0.88 | locus YDR150W, strain NUM1, stronger effect = lower value 0.987 | locus YDR159W, strain sac3, stronger effect = lower value 0.898 | locus YDR162C, strain NBP2, stronger effect = lower value 1.01 | locus YDR195W, strain ref2 1.1 | locus YDR297W, strain sur2, stronger effect = lower value 0.993 | locus YDR318W, strain mcm21, stronger effect = lower value 0.966 | locus YDR334W, strain swr1, stronger effect = lower value 1.02 | locus YDR335W, strain msn5, stronger effect = lower value 1.02 | locus YDR388W, stronger effect = lower value 0.974 | locus YDR502C, strain sam2, stronger effect = lower value 0.981 | locus YEL003W, strain gim4, stronger effect = lower value 1.01 | locus YEL037C, strain rad23, stronger effect = lower value 1.03 | locus YEL061C, strain CIN8 (second series), stronger effect = lower value 1.02 | locus YEL061C, strain CIN8, stronger effect = lower value 0.995 | locus YER015W, strain faa2, stronger effect = lower value 1.01 | locus YER016W, strain bim1, stronger effect = lower value 1.01 | locus YER110C, stronger effect = lower value 0.962 | locus YER111C, strain swi4, stronger effect = lower value 1.04 | locus YER155C, strain BEM2 (second series), stronger effect = lower value 0.991 | locus YER155C, strain BEM2, stronger effect = lower value 0.988 | locus YER167W, strain BCK2, stronger effect = lower value 0.955 | locus YFR010W, strain ubp6, stronger effect = lower value 1.01 | locus YGL078C, strain dbp3, stronger effect = lower value 0.973 | locus YGL086W, strain mad1, stronger effect = lower value 0.958 | locus YGL167C, strain pmr1, stronger effect = lower value 1 | locus YGL173C, strain kem1, stronger effect = lower value 0.978 | locus YGL227W, strain vid30, stronger effect = lower value 1 | locus YGL240W, strain doc1, stronger effect = lower value 0.98 | locus YGL248W, strain PDE1, stronger effect = lower value 0.986 | locus YGL253W, strain hxk2, stronger effect = lower value 0.996 | locus YGR078C, strain PAC10, stronger effect = lower value 1.01 | locus YGR135W, strain pre9, stronger effect = lower value 0.987 | locus YGR229C, strain SMI1, stronger effect = lower value 0.983 | locus YGR252W, strain gcn5, stronger effect = lower value 0.891 | locus YHR013C, strain ard1, stronger effect = lower value 0.993 | locus YHR027C, strain rpn1, stronger effect = lower value 1 | locus YHR030C, strain SLT2, stronger effect = lower value 0.986 and 0.96 | locus YHR079C, strain IRE1 (second series), stronger effect = lower value 0.987 | locus YHR079C, strain IRE1, stronger effect = lower value 0.954 | locus YHR094C, strain hxt1, stronger effect = lower value 0.978 | locus YHR129C, strain ARP1, stronger effect = lower value 0.989 | locus YHR142W, strain chs7, stronger effect = lower value 0.996 | locus YHR200W, strain rpn10, stronger effect = lower value 0.965 | locus YIL066C, strain RNR3, stronger effect = lower value 0.964 | locus YIL073C, strain SPO22, stronger effect = lower value 0.937 | locus YIL125W, strain kgd1, stronger effect = lower value 0.979 | locus YIR030C, strain dcg1, stronger effect = lower value 0.979 | locus YJL092W, strain hpr5, stronger effect = lower value 1 | locus YJL095W, strain BCK1 (second series), stronger effect = lower value 0.988 | locus YJL095W, strain BCK1, stronger effect = lower value 0.998 and 0.956 | locus YJL115W, strain asf1, stronger effect = lower value 1.01 | locus YJL129C, strain trk1, stronger effect = lower value 0.985 | locus YJL134W, strain LCB3, stronger effect = lower value 0.975 | locus YJL154C, strain vps35, stronger effect = lower value 1.01 | locus YJL164C, strain tpk1, stronger effect = lower value 1 | locus YJL166W, strain qcr8, stronger effect = lower value 0.959 | locus YJL168C, strain set2, stronger effect = lower value 0.972 | locus YJL187C, strain SWE1 (second series), stronger effect = lower value 0.993 | locus YJR043C, strain POL32, stronger effect = lower value 0.987 | locus YJR066W, strain TOR1, stronger effect = lower value 0.915 | locus YJR075W, strain HOC1, stronger effect = lower value 0.973
